# Assay results as given in the OligoGym collection.
# Biological target: EID2B
# Test: pooled miR-30 sensor sort-seq; sequence = guide strand
# Settings: shRNA
# Note: reference of the scale not given here.
row,Sequence,sensor-assay potency score (higher = more potent)
1,TTCCTGACAACTCTATTTCTTT,-0.963
2,TAAGTCAGAAGTGTCTTGGGAC,0.252
3,TTTTCTATTGAATATTTACTGT,-0.85
4,TATCTTTGCAAAACCATCCTTT,-0.0384
5,ATACTCGCGGAACAACAGCTGC,-1.3
6,TTTTTTCTCATATCTTTGCAAA,-1.11
7,TTGACATGACCACAAATTGTGA,-1.04
8,TCGCGGAACAACAGCTGCCGGT,-1.55
9,TTTTCTTTCATCACTTAGGTTC,-0.263
10,TAAACTGGCACAGCCTGCCTGT,-0.54
11,TTCTATTGAATATTTACTGTTC,0.0406
12,TAACTAAACTGGCACAGCCTGC,-0.861

# Biological target: EIF1
# Test: as above
# Settings: shRNA
row,Sequence,sensor-assay potency score (higher = more potent)
1,AATTACTTCTCCATATTCCGGA,0.541
2,TTTATCGTAATCATCAGCGATC,-0.622
3,TAGTAAGGGTCTTCCTGCCGTT,-0.658
4,AAACTTTTTCTTAAACGCCTTC,-0.311
5,TCTTTTTATCGTAATCATCAGC,-0.92
